High-throughput results deposited in PubChem by National Center for Advancing Translational Sciences (NCATS).
TDP1 cell noCPT: qHTS for Inhibitors of human tyrosyl-DNA phosphodiesterase 1 (TDP1): qHTS in cells in absence of CPT; DT40 Tdp1-/- hTDP1 cells, no CPT, ATP luminescence, 48 h; Potency, µM (top dose mostly 46.2 µM), inactives show top-dose activity change, negative = growth inhibition, usual class: inhibitors; 420,000 tested, 15% active; AID 686978, 2013; further: potency means the concentration at half of the fitted maximal effect; nearly all actives have a fitted effect of over 55% in size
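Compound effects on proliferation are scored in DT40 Tdp1-/-;hTDP1 cells in the absence of CPT. ATP levels (CellTiter-Glo luminescence) are recorded after a ≥48 hr, 37 °C incubation.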
Giardia kill: kills Giardia lamblia; Giardia lamblia trophozoite viability; activity change, % at 7.66 µM, hits read low; 340,000 tested, 0.15% active; in the data active means activity change below about -80%; inconclusive means between about -30% and that limit;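 further: parasites exposed to compound for two days anaerobically before the ATP read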
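Luminescent ATP signal served as the viability read-out, measured 15-30 min after adding ATP detection reagent to trophozoites that had been incubated with compounds for 48 hrs at 37 deg C anaerobically at 100 cells/well.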
IL1B secr inh: inhibitors of inflammasome signaling (IL-1 beta secretion). AID 743279. THP-1 LPS/ATP IL-1B secretion, AlphaLISA, 16 h; hits give low values. 360,000 tested, 4.7% active. activity change, % at 57.5 µM; in the data active means activity change below about -50%; inconclusive means mostly about -30% to -49%
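THP-1 cells pretreated 1 hr with compounds (up to 57.5 uM final), then stimulated with LPS (250 ng/mL final) plus ATP (1.25 mM final); secreted IL-1B measured by AlphaLISA after 16 hr, decreased signal indicating inhibition.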
TDP1 cell CPT: DT40-hTDP1 cell growth loss with CPT; chicken DT40 Tdp1-/-;hTDP1 cells + 20 nM CPT, ATP luminescence, 48 h; Potency, µM (highest dose often 46.2 µM), inactives show at the highest dose activity change, negative = growth inhibition, actives largely listed as inhibitors; 420,000 tested, 12% active; further: potency means the concentration at half of the fitted maximal effect; nearly all actives have a fitted effect of over 55% in size
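Chicken DT40 Tdp1-/- cells complemented with human TDP1, 400 cells/well, exposed to compounds plus 20 nM camptothecin for at least 48 h at 37 C; viability read as ATP content by CellTiter-Glo luminescence.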
ELG1 DNA repair: ELG1-dependent DNA repair inhibition; HEK293T ELG1-luciferase reporter, luminescence, 16 h; DNA damage induced by 5-fluorouridine; Potency, µM (series often up to 46.1 µM), for the others: at the top dose activity change, negative = inhibition, actives largely listed as inhibitors; 330,000 tested, 2.3% active; AID 504467; further: potency means the concentration at half of the fitted maximal effect; nearly all actives have a fitted effect of over 55% in size
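Overnight (16 hr) co-exposure of 2,000 cells/well to 5-fluorouridine and compound at 37 °C preceded detection. Luciferase was quantified via ONE-Glo luminescence; loss of signal denotes inhibition.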
TDP1 block: inhibitors of human tyrosyl-DNA phosphodiesterase TDP1; Q9NUW8; recombinant TDP1, AlphaScreen DNA substrate cleavage; Potency, µM (highest dose often 130 µM), inactives show top-dose activity change, negative = inhibition, hits mostly inhibitors; 350,000 tested, 0.28% active; further: potency means the concentration at half of the fitted maximal effect; nearly all actives have a fitted effect of over 40% in size
Target sequence (Q9NUW8 whole entry, looked up): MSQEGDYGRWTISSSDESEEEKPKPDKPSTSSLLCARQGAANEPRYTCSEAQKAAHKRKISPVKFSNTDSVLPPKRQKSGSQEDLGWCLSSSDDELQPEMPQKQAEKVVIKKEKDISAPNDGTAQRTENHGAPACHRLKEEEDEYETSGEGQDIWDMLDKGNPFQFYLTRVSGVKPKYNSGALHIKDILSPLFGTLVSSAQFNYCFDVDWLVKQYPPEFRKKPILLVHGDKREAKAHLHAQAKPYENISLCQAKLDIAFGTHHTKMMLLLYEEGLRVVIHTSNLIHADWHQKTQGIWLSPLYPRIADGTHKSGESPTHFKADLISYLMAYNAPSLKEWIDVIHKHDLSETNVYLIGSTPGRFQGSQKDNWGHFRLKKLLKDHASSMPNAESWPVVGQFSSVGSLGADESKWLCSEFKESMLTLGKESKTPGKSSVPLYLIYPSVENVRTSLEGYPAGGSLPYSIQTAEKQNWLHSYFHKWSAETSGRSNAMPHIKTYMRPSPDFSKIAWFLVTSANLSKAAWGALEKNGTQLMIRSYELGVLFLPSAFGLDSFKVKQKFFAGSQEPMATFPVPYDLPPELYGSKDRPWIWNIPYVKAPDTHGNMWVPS
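Steps: enzyme plus compound, 15 min RT; add biotin/phosphotyrosine-FITC oligonucleotide (15 nM final), react 5 min; add donor/acceptor beads (10 ug/ml final), 10 min; read AlphaScreen. Tdp1 at 1 nM final.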
* = called active by the depositor; ? = inconclusive; . = not tested or not shown; [ ] = another dose, or the depositor's remark. The list is not random: actives were taken first. Their share in the collection is about 19%. Unless noted, the call rests on the fitted dose curve; in most records, active means well fitted curve in the direction sought with a large enough effect; inconclusive means small, poorly fitted or top-dose-only effect, or another doubt; inactive means no such curve, though single readings can be large; an effect the other way counts as inactive or inconclusive. On the % scale 0 is the no-effect control and ±100 the full control effect.

SMILES | TDP1 cell noCPT | Giardia kill | IL1B secr inh | TDP1 cell CPT | ELG1 DNA repair | TDP1 block
CCn1c2ccccc2c2cc(CNCc3ccc(OC)cc3OC)ccc21 | 10.3µM* | -10.1 | -88.3* | ? | -26.6% | 9.0%
CCCOc1ccc(C(=O)NCC(c2ccc(OC)cc2)N2CCCCC2)cc1 (stereo unspecified) | ? | . | . | ? | . | 2.3%
CCCc1c(-c2cccc(F)c2)ncn1CCc1ccccc1OC | 14.6µM* | . | -77.9* | ? | . | .
COc1cccc(NC(=O)NCc2c(-c3ccccc3)noc2C)c1 | ? | -7.1 | 18.8 | -29.7% | ? | 8.9%
O=C(CSc1nc2ccccc2c(=O)n1CC1CCCO1)N1CCN(c2ccccc2)CC1 (stereo unspecified) | 23.1µM* | 6.8 | 0.0 | 25.9µM* | . | .
O=C(CCS(=O)(=O)c1ccc(F)cc1)Nc1nc(-c2ccccn2)cs1 | 7.31µM* | -18.0 | ? | 8.2µM* | ? | -0.7%
Cc1nn(CC(C)C)c(Cl)c1C(=O)NCC1CCCO1 (stereo unspecified) | -0.9% | . | 12.5 | -9.0% | . | .
COc1cccc(Cn2c(=O)c(-c3cccc(Cl)c3)nc3cncnc32)c1 | -17.9% | . | . | -24.8% | . | .
O=C(CN1CCN(S(=O)(=O)c2ccc(Br)s2)CC1)N1CCCCC1 | -24.5% | -19.2 | -4.9 | ? | -9.2% | 0.8%[56.1 µM]
O=C(Nc1ccc(Cl)c(Cl)c1)Nc1nnc(-c2ccncc2)s1 | 3.66µM* | -15.6 | 23.6 | 3.26µM* | ? | .
COc1ccc2[nH]c(=O)c(CN(CCCN(C)C)C(=O)Nc3ccccc3)cc2c1 | ? | -0.9 | -17.1 | ? | -4.1% | 4.2%
Cc1ccccc1-c1cc(N2CCNCC2)ncn1 | -5.3% | . | . | -8.8% | . | .
Fc1ccc(CN2CCN(c3ncnc4scc(-c5ccc(F)cc5)c34)CC2)cc1 | 23.1µM* | 0.0 | 0.0 | 16.4µM* | 20.6µM* | .
CCOC(=O)c1ccccc1NC(=O)N(C(C)C)C1CCN(C(C)=O)CC1 | 14.6µM* | . | . | 14.6µM* | . | 0.0%
C/C(Cl)=C\COc1cc(C)nc2c(Br)cccc12 | 29.1µM* | -8.4 | 6.4 | -1.8% | -8.6% | -2.6%
CCc1ccc(S(=O)(=O)c2nnn(-c3ccc(F)cc3)c2N)cc1 | 16.4µM* | . | . | 23.1µM* | . | 4.5%
Cc1nn(CC(=O)Nc2ccc(Br)cc2F)c(=O)c2cccn12 | 26.9% | 12.2 | -1.6 | -19.6% | 10.2% | 2.6%
Fc1cccc(Nc2cc(-n3cccn3)ncn2)c1 | 10.3µM* | -9.9 | 13.0 | 20.6µM* | 2.6% | -5.9%[56.1 µM]
CCOC(=O)c1cnc2ccc(OC(F)(F)F)cc2c1Nc1ccccc1C(=O)O | 14.6µM* | . | . | ? | . | 11.0%
C=CCN(CC=C)C(=O)c1ccc2nc(Cc3ccc(OC)c(OC)c3)oc2c1 | 4.61µM* | -12.3 | ? | ? | ? | 3.5%
O=[N+]([O-])c1ccc(SCCc2ccccn2)cc1 | -29.1% | -1.7 | -6.7 | -14.9% | ? | .
O=C(COC(=O)c1cc(S(=O)(=O)N2CCOCC2)c(Cl)cc1Cl)c1ccc[nH]1 | 20.4% | -2.1 | -99.1* | -7.4% | -20.5% | -0.5%
Cc1cccc(C)c1NC(=S)N(CCCN1CCOCC1)Cc1cccnc1 | 2.1% | -0.9 | -3.1 | 3.5% | 0.6% | 0.0%
CC(C)C(O)c1ccc2c(c1)CN(C(=O)c1ccccc1-n1cccn1)CCO2 (stereo unspecified) | -12.1% | . | . | -5.6% | . | .
CC1(C(=O)Nc2cccc(C(F)(F)F)c2)Cc2c(-c3cccc(C(F)(F)F)c3)ccnc2O1 (stereo unspecified) | ? | . | -17.3 | ? | . | .
COc1ccccc1NC(=O)c1ccc(C)c(S(=O)(=O)N2CCCCC2)c1 | 25.9µM* | 5.0 | -18.6 | ? | ? | 3.1%
